# Compounds without any hit were thinned out: in the full panel of roughly 79,000, 15% have a hit. Calls of active or inactive are those of the source. Rule as the data show it: active = growth inhibition above about 70%; inactive = the rest.
# Experiment: NCI Yeast Anticancer Drug Screen. Data for the bub3 strain (AID 167)
# Conditions: S. cerevisiae bub3 mutant strain, at 50.0 µM, stronger effect = higher value
# How it was run: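 Steps: expose the mutant yeast strain to compound; grow alongside vehicle-treated cultures; measure growth; express inhibition against the vehicle cultures.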
row,Compound,growth inhibition
1,COC1C2CCC1C(N=O)C2Br (stereo not given),0.65% (inactive)
2,CC(CO)(NC(=O)c1ccccc1)C(=O)O (stereo not given),3.45% (inactive)
3,COc1cc(-c2c(C)c(C)nc(OC)c2C#N)cc(OC)c1OC,-15.2% (inactive)
4,NC(Cc1ccc(B(O)O)cc1)C(=O)O (stereo not given),7.75% (inactive)
5,COc1cc2c(cc1OC)C1=Cc3cc(OC)c(OC)cc3C(C)N1C=C2 (stereo not given),-23.9% (inactive)
6,CC(=O)N(CN1C(=O)CCC1C(=O)O)c1cccc(O)c1 (stereo not given),-12.7% (inactive)
7,CC1SCCNC1=O (stereo not given),4% (inactive)
8,O=C1OCC/C1=C\c1cccc2ccccc12,-5% (inactive)
9,COc1ccc(CSc2n[nH]c(=O)[nH]c2=S)cc1,4.7% (inactive)
10,O=C(Nc1ccccc1)Oc1ccc(Cl)cc1Cc1ccccc1,99.8% (active)
11,ClC1(Cl)CC1c1ccccc1 (stereo not given),1.45% (inactive)
12,CC(C)(C)c1cc2c(O)c(c1)Cc1cc(C(C)(C)C)cc(c1O)Cc1cc(C(C)(C)C)cc(c1O)Cc1cc(C(C)(C)C)cc(c1O)Cc1cc(C(C)(C)C)cc(c1O)Cc1cc(C(C)(C)C)cc(c1O)Cc1cc(C(C)(C)C)cc(c1O)Cc1cc(C(C)(C)C)cc(c1O)C2,-14% (inactive)
13,Cc1cc2c(C)[nH]nc2c(C(=O)O)c1C,3.2% (inactive)
14,NC(=O)CCn1ccc2ccccc21,5% (inactive)
15,CSC(=S)n1nc(-c2cccs2)c(N=Nc2ccc([N+](=O)[O-])cc2)c1C(F)(F)F,3.8% (inactive)
16,C[C@]12CC[C@@H]3c4cc(C=O)c(OCc5ccccc5)cc4CC[C@H]3[C@@H]1CCC2OCc1ccccc1 (stereo not given in full),-2.65% (inactive)
17,C[C@H](CCc1nc(C#N)c(N)o1)[C@H]1CC[C@H]2[C@@H]3[C@@H](O)CC4C[C@@H](O)CC[C@]4(C)[C@H]3C[C@@H](O)[C@]12C (stereo not given in full),-9.1% (inactive)
18,CC(N)c1ccc2ccccc2c1O (stereo not given),-6% (inactive)
19,O=C=Nc1ccc([N+](=O)[O-])cc1,32.9% (inactive)
20,O=C(O)/C(=C/c1ccccc1[N+](=O)[O-])c1cccs1,-11.3% (inactive)

row,Compound,growth inhibition
1,O=C(O)c1ccc(/C=N\N(CCO)C2=NCCN2)cc1,-0.35% (inactive)
2,O=C(OCCCCCCCCOC(=O)c1cccc([N+](=O)[O-])c1)c1cccc([N+](=O)[O-])c1,-5.55% (inactive)
3,CCCCCCCC/C=C\CCCCCCCC(=O)NCCN(CCN)C(=O)CCCCCCC/C=C\CCCCCCCC,-41.9% (inactive)
4,CC1/C(=N/O)CC(c2ccccc2)N(N=O)C1c1ccccc1 (stereo not given),13.6% (inactive)
5,O=c1[nH]cc(COCC(O)CO)c(=O)[nH]1 (stereo not given),-29.9% (inactive)
6,OC(COc1ccc(Cl)cc1Cl)CN1CCCC1 (stereo not given),-23.4% (inactive)
7,OC(CCCCCCCCC(O)CN1CCCCC1)CN1CCCCC1 (stereo not given),20.6% (inactive)
8,Cc1ccc(S(=O)(=O)NC(CC(C)C)C(=O)O)cc1 (stereo not given),1.3% (inactive)
9,CC(=O)OCOC(=O)CN(CC(=O)OCOC(C)=O)Cc1cc2c(cc1OC(C)=O)Oc1cc(OC(C)=O)c(CN(CC(=O)OCOC(C)=O)CC(=O)OCOC(C)=O)cc1C21OC(=O)c2ccccc21,-5% (inactive)
10,OCC1CC(c2ccccc2)=NO1 (stereo not given),-3.9% (inactive)
11,Cn1c(N)cc(=O)n(C)c1=O,17.5% (inactive)
12,CC(=O)Oc1cc(N(C)C)ccc1SC(Cl)(Cl)Cl,22.6% (inactive)
13,O=[N+]([O-])c1ccc(CCCCCc2ccccc2)cc1,4.5% (inactive)
14,O=C(O)C1CC2(CCC1c1ccccc1)SCCS2 (stereo not given),6.5% (inactive)
15,O=[N+]([O-])c1ccc(C2=NN(c3ccccc3)C(c3ccccc3)C2)cc1 (stereo not given),8.85% (inactive)
16,COc1cc(C2CC(C)=C(C)CC2C(=O)O)cc(OC)c1OC (stereo not given),10.4% (inactive)
17,O=C(/C=C/c1c[nH]c2ccccc12)c1ccccc1[N+](=O)[O-],7.6% (inactive)
18,Cc1ccccc1OCC(O)CO (stereo not given),-23.4% (inactive)
19,Cc1ccc(/C=N/NS(=O)(=O)c2ccccc2)cc1,12.1% (inactive)
20,N#CC1(c2ccccc2)OC1(C#N)c1ccccc1 (stereo not given),-11.2% (inactive)

# From PubChem BioAssay (NCI)
